# Experimental data published in PubChem BioAssay (NCATS).
# “And” between values parts separate entries of the source, which are not always exact repeats. Equal values may be shown once. Inconclusive results are not listed. A call without a number means that no potency is given here. Some compounds were tested as several samples or in several runs, with calls that do not always agree. The source made the active and inactive calls. Calls follow the shape of the dose curve; as a rule, active = well fitted curve in the direction sought with a large enough effect; inconclusive = small, poorly fitted or top-dose-only effect, or another doubt; inactive = no such curve, though single readings can be large; an effect the other way counts as inactive or inconclusive. Numbered stars: 1 amine (or outer) side, 2 acyl side, 3 side chain; on linkers, the order of the positions; unused ones are H or OH. Bridge positions count the residues as written; N and C are the ends. Square brackets hold non-standard residues; d marks the D form. Peptide text beside a SMILES is read from it. I, II: the chains in the order shown. Actinocin(9to1) = Cc1c2oc3c(C)ccc(C(=O)[*:1])c3nc-2c(C(=O)[*:2])c(N)c1=O; NMeV = CN[C@H](C(=O)O)C(C)C; Sar = CNCC(=O)O
# Columns and labels:
# [1] = Primary qHTS for inhibitors of nuclear receptor binding SET domain protein 2 (NSD2) in an isogenic RCH-ACV NSD2 p.E1099K mutant (9B) (AID 1645876); details: RCH-ACV NSD2 E1099K (9B) viability, CellTiter-Glo, 72 h; series mostly up to 44.9 µM
# [2] = Primary qHTS for inhibitors of nuclear receptor binding SET domain protein 2 (NSD2) in an RCH-ACV wild type WT cells (2C) (AID 1645877); details: RCH-ACV (leukaemia line) NSD2 WT (2C) viability, CellTiter-Glo, 72 h; series mostly up to 44.9 µM
# Also: nearly all actives have a fitted effect of over 70% in size.
# Potency is read from the fitted curve at half-maximal effect.
SMILES,Potency [1],Potency [2]
CCCSS/C(CCO)=C(\C)N(C=O)Cc1cnc(C)nc1N,15 µM (active),16.8 µM (active)
NC(=O)CC[C@@H]1NC(=O)[C@H](Cc2ccccc2)NC(=O)[C@H](Cc2ccc(O)cc2)NC(=O)CCSSC[C@@H](C(=O)N2CCC[C@H]2C(=O)N[C@@H](CCCN=C(N)N)C(=O)NCC(N)=O)NC(=O)[C@H](CC(N)=O)NC1=O,inactive,inactive
CN(C)C(=S)SC(=S)N(C)C,2.11 µM (active),2.99 µM (active)
CC(C)n1nc(-c2cc3cc(O)ccc3[nH]2)c2c(N)ncnc21,29.9 nM (active) and 3.32 µM (active),47.3 nM (active) and 3.32 µM (active)
CC(=O)CC(c1ccc([N+](=O)[O-])cc1)c1c(O)c2ccccc2oc1=O (configuration not stated),inactive,
C[C@H]1[C@H](NC(=O)/C(=N/OC(C)(C)C(=O)O)c2csc(N)n2)C(=O)N1S(=O)(=O)O (stereo in doubt),inactive,inactive
CCN1CCC[C@H]1CNC(=O)c1c(OC)ccc(Br)c1OC,inactive,inactive
Cc1onc(-c2c(Cl)cccc2Cl)c1C(=O)N[C@@H]1C(=O)N2[C@@H]1SC(C)(C)[C@@H]2C(=O)O,inactive,inactive
CC(=O)OCC(=O)NCCCOc1cccc(CN2CCCCC2)c1,inactive,inactive
Cc1c(N(C)CS(=O)(=O)O)c(=O)n(-c2ccccc2)n1C,inactive,inactive
O=C1c2ccccc2C(=O)C1c1ccccc1,inactive,inactive
CC(C)(CO)[C@@H](O)C(=O)NCCCO,inactive,inactive
Cc1ccc(C(=O)C(C)CN2CCCCC2)cc1 (configuration not stated),inactive,21.1 µM (active)
CN(C(=O)CN(CCO)CC(=O)N(C)C(C)(C)Cc1ccccc1)C(C)(C)Cc1ccccc1,5.31 µM (active),5.31 µM (active)
"Cc1c2oc3c(C)ccc(C(=O)N[C@@H]4C(=O)N[C@H](C(C)C)C(=O)N5CCC[C@H]5C(=O)N(C)CC(=O)N(C)[C@@H](C(C)C)C(=O)O[C@@H]4C)c3nc-2c(C(=O)N[C@@H]2C(=O)N[C@H](C(C)C)C(=O)N3CCC[C@H]3C(=O)N(C)CC(=O)N(C)[C@@H](C(C)C)C(=O)O[C@@H]2C)c(N)c1=O (I: T[dV]P[Sar][NMeV] / II: T[dV]P[Sar][NMeV]; ester I:1-I:C, II:1-II:C; linker I:N-II:N via Actinocin(9to1))",inactive,inactive
CNCCC=C1c2ccccc2CCc2ccccc21,23.1 µM (active),20.6 µM (active)
Cc1cccc(C)c1NC(=O)CN1CCN(CCCC(c2ccc(F)cc2)c2ccc(F)cc2)CC1,23.7 µM (active),11.9 µM (active)
CCCCC(CC)CN=C(N)NC(N)=NCCCCCCN=C(N)NC(N)=NCC(CC)CCCC (configuration not stated),0.75 µM (active),0.841 µM (active)
OC[C@@H](O)[C@@H](O[C@@H]1O[C@H](CO)[C@H](O)[C@H](O)[C@H]1O)[C@H](O)[C@@H](O)CO,inactive,
COc1cc2c(cc1OC)[C@@H]1CC(=O)[C@@H](CC(C)C)CN1CC2,inactive,inactive
CN1CCC[C@@H]1c1cccnc1,inactive,inactive
CC(=O)N(O)CCCCCNC(=O)CCC(=O)N(O)CCCCCNC(=O)CCC(=O)N(O)CCCCCN,7.5 µM (active) and 5.25 µM (active),4.73 µM (active) and 4.68 µM (active)
CN(C)CC/C=C1/c2ccccc2COc2ccc(CC(=O)O)cc21,inactive,inactive
Cc1ccccc1C(=O)Nc1ccc(C(=O)N2CCCC(N(C)C)c3ccccc32)cc1 (configuration not stated),5.78 µM (active),inactive and 5.15 µM (active)
COC(=O)CCc1ccc(OCC(O)CNC(C)C)cc1 (configuration not stated),inactive,inactive
CC[C@@H](CO)NCCN[C@@H](CC)CO,inactive,inactive

SMILES,Potency [1],Potency [2]
CC(Cc1ccccc1)(NC(=O)CN)c1ccccc1 (configuration not stated),inactive,inactive
COc1cc(-c2ccc(=O)[nH]n2)ccc1OC(F)F,inactive,inactive
C[C@]12CC[C@@H]3c4ccc(O)cc4CC[C@H]3[C@@H]1CC[C@@H]2O,16.6 µM (active),
CN1CCN(C(c2ccccc2)c2ccccc2)CC1,inactive,inactive
O=C1[C@H]2CCCC[C@H]2C(=O)N1CCCCN1CCN(c2nsc3ccccc23)CC1,21.1 µM (active),23.7 µM (active)
CCCCC1=NC2(CCCC2)C(=O)N1Cc1ccc(-c2ccccc2-c2nn[nH]n2)cc1,inactive,inactive
CC(C)(C)CC(C)(C)c1ccc(O)c(Cc2ccc(Cl)cc2Cl)c1,inactive,
Nc1nc2ncc(CNc3ccc(C(=O)N[C@@H](CCC(=O)O)C(=O)O)cc3)nc2c(=O)[nH]1,inactive,inactive
Cc1ncc(CSSCc2cnc(C)c(O)c2CO)c(CO)c1O,inactive,inactive
CN=C(NC#N)NCCSCc1csc(N=C(N)N)n1,inactive,inactive
O=C(N/N=C/c1ccccc1O)c1ccncc1,6.68 µM (active),23.7 µM (active)
CCC(C(=O)OCCN(CC)CC)c1ccccc1 (configuration not stated),inactive,inactive
O=c1[nH]c(=O)n([C@H]2C[C@H](O)[C@@H](CO)O2)cc1C(F)(F)F,596 nM (active) and 1.05 µM (active),106 nM (active) and 662 nM (active)
C=C1C(=C/C=C2\CCC[C@]3(C)[C@@H]([C@H](C)/C=C/[C@@H](O)C4CC4)CC[C@@H]23)C[C@@H](O)C[C@@H]1O,15 µM (active),16.8 µM (active)
O=C(CCN1CCC(c2ccccc2)C1)c1ccc2c(c1)OCCO2 (configuration not stated),2.37 µM (active),2.99 µM (active)
CN(C)CCOc1ccccc1Cc1ccccc1,inactive,inactive
CC/C(=C(/CC)c1ccc(O)cc1)c1ccc(O)cc1,inactive,10.6 µM (active) and inactive
CCOc1ccc2nc3cc(N)ccc3c(N)c2c1,5.96 µM (active),5.31 µM (active)
CC(C)(Oc1ccc(Cl)cc1)C(=O)O,inactive,inactive
CC(C)(C)NC(=O)[C@@H]1CN(Cc2cccnc2)CCN1C[C@@H](O)C[C@@H](Cc1ccccc1)C(=O)N[C@H]1c2ccccc2C[C@H]1O,inactive,inactive
C[C@H](O)C(=O)Nc1c(I)c(C(=O)NC(CO)CO)c(I)c(C(=O)NC(CO)CO)c1I,inactive,inactive
O=C(O)CNC(=O)c1ccccc1,inactive,inactive
CNC(=O)CN(CCN(CCN(CC(=O)[O-])CC(=O)NC)CC(=O)[O-])CC(=O)[O-].O.[Gd+3],inactive,inactive
COc1ccc(OC)c(C(O)CNC(=O)CN)c1 (configuration not stated),inactive,inactive
CCCCOc1ccc(C(=O)CCN2CCCCC2)cc1,15 µM (active),13.3 µM (active)
NCCCC[C@H](N[C@@H](CCc1ccccc1)C(=O)O)C(=O)N1CCC[C@H]1C(=O)O,inactive,inactive

SMILES,Potency [1],Potency [2]
Cc1c(F)c(N2CCNC(C)C2)cc2c1c(=O)c(C(=O)O)cn2C1CC1 (configuration not stated),inactive,inactive
C/C=C/c1ccc(OC)cc1,inactive,inactive
CCN1CCN(c2cc3c(cc2F)c(=O)c(C(=O)O)cn3C2CC2)CC1,inactive,inactive
Oc1c(I)cc(I)c2cccnc12,2.99 µM (active),2.11 µM (active)
CCOC(=O)COc1ccc2c(C)c(CCN(CC)CC)c(=O)oc2c1Cl,inactive,inactive
O=c1[nH]c(=O)n([C@H]2CCCO2)cc1F,inactive,inactive
CC(CCc1ccccc1)NCC(O)c1ccc(O)c(C(N)=O)c1 (configuration not stated),inactive,inactive
Nc1ccc(C(=O)O)cc1,inactive,inactive
CC1(C)O[C@@H]2C[C@H]3[C@@H]4CCC5=CC(=O)CC[C@]5(C)[C@@]4(F)[C@@H](O)C[C@]3(C)[C@]2(C(=O)CCl)O1,inactive,inactive
CCCCCCC[N+](CC)(CC)CCCCc1ccc(Cl)cc1,1.88 µM (active),1.88 µM (active)
O=C(O)CCCCC(=O)O,inactive,inactive
CCCCS(=O)(=O)N[C@@H](Cc1ccc(OCCCCC2CCNCC2)cc1)C(=O)O,inactive,inactive
Cc1c(C)n(Cc2ccccc2)c2ccc(C(=O)OCCN(C)C)cc12,10.6 µM (active),9.44 µM (active)
CC1=C(C(=O)O)N2C(=O)[C@@H](NC(=O)[C@H](N)c3ccc(O)cc3)[C@H]2SC1,inactive,inactive
CN1CCC(=C2c3ccccc3Sc3ccccc32)CC1,16.8 µM (active),11.9 µM (active)
COc1cc(C(=S)N2CCOCC2)cc(OC)c1OC,inactive,inactive
Cc1cc(O)c(C(C)C)cc1Cl,inactive,inactive
Cc1cccn2c(=O)c(-c3nnn[nH]3)cnc12,inactive,inactive
CCCCCCCCCCCCCCCCCC(=O)OCC(O)CO (configuration not stated),inactive,inactive
CCN(CC)CCOc1ccc(C(O)(Cc2ccc(Cl)cc2)c2ccc(C)cc2)cc1 (configuration not stated),5.31 µM (active),2.66 µM (active)
CCOC(=O)OC(C)OC1=C(C(=O)Nc2ccccn2)N(C)S(=O)(=O)c2ccccc21 (configuration not stated),inactive,inactive
CC(=O)N/N=C/c1ccc([N+](=O)[O-])o1,9.44 µM (active),8.41 µM (active)
CC(O)(P(=O)(O)O)P(=O)(O)O,inactive,inactive
C[C@@H]1CN(CCCn2c3ccccc3c3ccccc32)C[C@H](C)N1,26.6 µM (active),23.7 µM (active)
CC1(C)O[C@@H]2C[C@H]3[C@@H]4C[C@H](F)C5=CC(=O)C=C[C@]5(C)[C@H]4[C@@H](O)C[C@]3(C)[C@]2(C(=O)CO)O1,inactive,0.0166 µM (active)
NCCc1ccn[nH]1,inactive,inactive
